# Bioassay records deposited in PubChem BioAssay by several laboratories.
# AHR act = activators of human aryl hydrocarbon receptor; hit rate 2.5% among 320,000; P35869; AHR-responsive luciferase reporter cells, luminescence; activation, % at 5 µM; in the data active means activation above about 47%;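 further: 0% = vehicle wells and 100% = reference agonist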
# SENP6 inh = SENP6 protease inhibition. inhibition, % at 10 µM. Recombinant SENP6 catalytic domain, aminoluciferin luminescence. hit rate 1.8% among 330,000. AID 2599. Q9GZR1;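 active means inhibition above about 50% at the single tested dose, limit read from the data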;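 further: plate controls were DMSO wells with enzyme for no effect and DMSO wells lacking enzyme for full effect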
# SENP8 block-1 = SENP8 (human) protease inhibition; inhibition, % at 20 µM; hit rate 0.64% among 360,000; recombinant SENP8, Nedd8 substrate fluorescence; AID 602440; Q96LD8; in the data active means inhibition mostly above about 40%, no sharp cut-off; inactive means mostly below about 27%
# SENP8 block-2 = SENP8 protease inhibition | Q96LD8 | purified SENP8, Z-RLRGG-aminoluciferin cleavage, luminescence | inhibition, % at 10 µM | hit rate 1.2% among 330,000 | AID 2540; in the data active means inhibition above about 50%
# SENP7 block = SENP7 protease inhibition; Q9BQF6; hit rate 1.5% among 330,000; inhibition, % at 5 µM; AID 434973; recombinant SENP7, Z-RLRGG-aminoluciferin luminescence, 40 min;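 active means inhibition above about 50% at the single test dose, limit read from the data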;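 further: plate controls were DMSO with enzyme for no effect and no enzyme buffer wells for full effect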
# Target sequence (Q9BQF6 706-1050 limits assumed): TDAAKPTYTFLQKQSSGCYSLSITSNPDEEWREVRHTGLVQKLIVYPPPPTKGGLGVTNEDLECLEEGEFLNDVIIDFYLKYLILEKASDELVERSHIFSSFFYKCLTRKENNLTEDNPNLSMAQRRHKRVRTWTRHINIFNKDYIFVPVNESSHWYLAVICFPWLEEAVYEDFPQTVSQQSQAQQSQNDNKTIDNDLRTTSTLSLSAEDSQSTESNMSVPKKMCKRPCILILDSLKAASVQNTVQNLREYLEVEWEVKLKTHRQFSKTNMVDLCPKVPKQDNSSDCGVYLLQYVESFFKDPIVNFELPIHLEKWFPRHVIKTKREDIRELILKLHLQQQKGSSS
# EBI2 block = antagonists of human EBI2 receptor | P32249 | EBI2 beta-arrestin recruitment, luminescence, 7a,25-OHC stimulated | inhibition, % at 5 µM | hit rate 0.81% among 360,000; in the data active means inhibition above about 38%;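 further: enzyme fragment complementation signal reports receptor beta-arrestin coupling in cells; 0% = agonist plus DMSO wells and 100% = wells without agonist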
# * marks the source's active call; other numbers are inactive results; nt = not tested or not shown. Compounds with a hit are over-represented: about 5% of the library has one in this group of screens.
SMILES,AHR act,SENP6 inh,SENP8 block-1,SENP8 block-2,SENP7 block,EBI2 block
COc1ccccc1Nc1nc2c(C)cccc2cc1C#N,4.2,5.7,-20.8,-14.7,2.7,6.5
COc1ccc2oc(CS(=O)c3ccccc3)c(C(=O)O)c2c1 (stereo unspecified),3.9,23.7,4.1,3.7,-0.1,4.0
Cc1nn(Cc2ccc(F)cc2)c(C)c1NC(=O)c1cnn2c1NC(c1cccs1)CC2C(F)(F)F (stereo unspecified),5.7,1.3,10.4,-0.9,-0.1,37.4*
C=C(CN(C)C)C(=O)c1ccc2c(c1)OCO2,nt,nt,-1.6,nt,nt,34.3
CN(C)c1cccc(CNC(=O)c2ccc3nc([C@@H]4O[C@H](CO)[C@H](O)[C@H](O)[C@H]4O)[nH]c3c2)c1,nt,nt,3.2,nt,nt,-4.9
CCC1Nc2ncnc(N3CCOCC3)c2N(Cc2ccc(OC)cc2)C1=O (stereo unspecified),0.7,-11.5,-1.6,8.2,10.0,-17.8
CCOC(=O)c1c(C)n(C)c2ccc(OC)c(NC(=O)CCN3CCC(Cc4ccccc4)CC3)c12,65.8*,-8.3,18.2,-11.8,12.3,-3.4
C(=N\Nc1nc2ccccc2[nH]1)/c1cccc2cccnc12,41.6,4.0,-115.9,0.4,1.1,26.5
O=C(NCc1ccc(F)c(F)c1)C1Cc2c(-c3ccc4c(c3)OCO4)ccnc2O1 (stereo unspecified),nt,nt,-67.5,nt,nt,-1.8
COCCCNC(=O)C(=O)Nc1ccc2c(c1)N(S(=O)(=O)c1cccs1)CCC2,0.6,-6.9,7.8,-5.5,-5.5,-11.4
COc1cc2c(cc1OC)C1(CCCC1)C(N)=C2C#N,47.5*,-3.4,-9.3,-1.8,-3.5,-13.1
N#CCCn1cc(C=C(C#N)C#N)c(-c2ccc(Cl)cc2)n1,-1.6,-8.1,-4.2,-9.3,-7.6,3.1
CSc1nc(C)cc(SCC(=O)N/N=C/c2ccccc2)n1,71.4*,-7.9,13.8,-5.5,4.6,-5.4
O=C(N/N=C/c1c[nH]c2ccccc12)c1cccs1,44.1,-12.6,-20.2,-4.6,0.4,6.5
Cn1c(NC(=O)/C=C\c2ccccc2)cc(=O)n(C)c1=O,49.8*,-12.2,9.9,-15.8,-5.9,7.4
COC(=O)c1ccc(N=NN2CCCCCC2)cc1,1.3,25.9,20.8,1.5,-5.6,7.2
O=S(=O)(Nc1ccccc1-c1ccccc1)c1ccccc1,nt,nt,7.7,nt,nt,8.8
Cc1c(C(=O)NCc2ccccn2)oc2ccc(Br)cc12,47.7*,4.6,11.3,-4.3,-5.3,1.5
Cc1ccc(-n2c(SCC(=O)NCC3CCCO3)nc3n[nH]c(C)c3c2=N)cc1Cl (stereo unspecified),58.8*,-13.4,-5.2,-7.2,-2.5,-6.3
COc1cc2ccccc2nn1,3.8,-22.7,-356.6,-2.9,4.3,2.7
O=C1C(Cc2ccccc2)Nc2ncnc(N3CCN(c4ccccc4)CC3)c2N1Cc1ccccc1 (stereo unspecified),3.5,10.9,-26.1,9.3,1.7,6.0
COc1ccc(/C=C/C(=O)N2CCN(c3ccccn3)CC2)cc1OC,4.5,-4.4,-10.1,-8.7,-2.8,18.8
CC(=O)c1c(C)n([O-])c2ccc(C)cc2[n+]1=O,59.6*,-8.6,-78.6,-1.9,1.4,5.8
CCc1nnc(NC(=O)c2cc3c(s2)CCCCC3)s1,-0.2,-17.7,-4.1,-16.0,-3.7,-11.8
Cc1nn(-c2ccccc2)c2sc(C(=O)N3CCOCC3)cc12,77.9*,2.7,19.0,-0.8,1.8,8.1
SMILES,AHR act,SENP6 inh,SENP8 block-1,SENP8 block-2,SENP7 block,EBI2 block
CC(Oc1ccccc1)C(=O)Nc1ccc(F)c(S(=O)(=O)N2CCOCC2)c1 (stereo unspecified),nt,-2.0,-16.0,-0.8,-1.0,0.5
Cc1cc(-c2csc(NC(=O)c3ccc(=O)n(C)n3)n2)c(C)n1CC1CCCO1 (stereo unspecified),5.5,1.4,42.9*,-8.0,-1.2,-0.9
CC(=O)Oc1ccc(CN2C(=O)C(CCc3ccccc3)ON=C2c2cnccn2)cc1 (stereo unspecified),nt,nt,2.2,nt,nt,5.1
Cc1cccc2sc(NNC(=O)c3ccc4c(c3)OCCO4)nc12,58.8*,2.4,-3.9,-17.8,6.1,-10.1
C=CCN1C(=O)/C(=C/c2ccc(OC(C)=O)c(OCC)c2[N+](=O)[O-])SC1=S,nt,nt,65.3*,nt,nt,-18.0
Cc1ccc(Nc2nc3ccccc3n3nnnc23)cc1,51.6*,-1.2,-8.1,18.4,-4.1,16.6
CC1=NN(C(C#N)c2c(C)nn(Cc3ccccc3)c2C)C(C)(C)C1 (stereo unspecified),-1.7,1.9,6.1,-5.6,8.6,-4.3
Cc1ccc(-c2nc(-c3ccccn3)no2)cc1Cl,1.6,95.1*,-15.6,96.4*,99.2*,-16.9
CC(=O)c1c(C)[nH]c(C(=O)Nc2cccc3ccccc23)c1C,110.1*,-6.2,-46.5,-11.2,-7.6,3.8
C=CCSc1nc2ccccc2n1C(=O)/C=C/c1cc(OC)c(OC)c(OC)c1,3.2,-3.8,-1.0,-8.0,-7.6,56.5*
